17 compounds from PubChem BioAssay (NCATS) can be followed below.

Structures are written as SMILES. “And” between values parts separate entries of the source, which are not always exact repeats. Identical values can stand only once. Unmarked numbers belong to inactive results. Records with an inconclusive call do not appear. The source made the active and inactive calls. Unless noted, the call rests on the fitted dose curve; in most records, active means well fitted curve in the direction sought with a large enough effect; inconclusive means small, poorly fitted or top-dose-only effect, or another doubt; inactive means no such curve, though single readings can be large; an effect the other way counts as inactive or inconclusive.

Assay [1] concerns Hek293T. In words: Primary qHTS to identify gynecologic anti-cancer compounds using libraries of approved drugs and bioactive compounds (AID 1345084). Further: on the % scale 0 is the no-effect control and ±100 the full control effect; nearly all actives have a fitted effect of over 55% in size. Particulars: Gynecologic cancer cell panel viability, ATPlite luminescence, 48 h, control line for the selectivity index; series mostly up to 57.5 µM. A digest of the protocol:
(§1)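 Cell viability after 48 h drug treatment, ATPlite luminescence readout; five doses.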
For orientation: Quantitative high-throughput screening tests each substance at several concentrations.

For assay [2], the system named is JEG-3. The description is as above. Particulars: Gynecologic cancer cell panel viability, ATPlite luminescence, 48 h; series mostly up to 57.5 µM. A digest of the protocol:
as §1
On the technique in general: In ATP-based viability assays light output follows the ATP content of the culture.

Assay [3] relates to OV90. Described as above. Conditions: Gynecologic cancer cell panel viability, ATPlite luminescence, 48 h; series mostly up to 57.5 µM. In short, it runs like this: as §1
Assay [4] has as its system PA-1. The description is as above. Conditions: Gynecologic cancer cell panel viability, ATPlite luminescence, 48 h; series mostly up to 57.5 µM. In short, it runs like this: as §1
Assay [5] deals with SKOV3. The assay is described as above. Particulars: Gynecologic cancer cell panel viability, ATPlite luminescence, 48 h; series mostly up to 57.5 µM. A digest of the protocol:
as §1

Assay [6] concerns Tov-21-G. Described as above. Conditions: Gynecologic cancer cell panel viability, ATPlite luminescence, 48 h; series mostly up to 57.5 µM. In short, it runs like this: as §1
Assay [7] relates to Tov112D. The assay is described as above. Conditions: Gynecologic cancer cell panel viability, ATPlite luminescence, 48 h; series mostly up to 57.5 µM. A digest of the protocol: as §1
Assay [8] is described as follows: Drug repurposing screens with cells derived from glioblastoma tumor samples (AID 1345199). Further: nearly all actives have a fitted effect of over 40% in size. Further: potency means the concentration at half of the fitted maximal effect. On activity, negative = cell killing: on the % scale 0 is the no-effect control and ±100 the full control effect. Particulars: GBM patient neurospheres viability, ATP luminescence, 48 h. In short, it runs like this:
(§2)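 Four patient lines of CD133+ GBM neurospheres were screened at several concentrations; hits were retested in those lines plus three slower-growing GBM lines, using 48-hour treatment and ATP-based viability.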

Assay [9] deals with astro. The assay is described as above. Particulars: viability, ATP luminescence, 48 h; series mostly up to 45.9 µM. In short, it runs like this:
as §2

The target in assay [10] is Nuclear receptor subfamily 1 group I member 2 (Rattus norvegicus) (UniProt Q9R1A7). Briefly: qHTS assay for small molecule activators of the rat pregnane X receptor (rPXR) signaling pathway (AID 651751; call rule not given here; further: 0% is about no effect). Conditions: rPXR reporter cells, luciferase (One-Glo), 24 h.
The nature of assay [11]: qHTS assay for small molecule activators of the human pregnane X receptor (PXR) signaling pathway (AID 720659; call rule not given here; further: 0% is about no effect).
[12] abbreviates: at 20 µM (top of the series), tumour line C.
Where [13] appears, read: at 45.9 µM (top of the series), tumour line B.
Setting [14] is: at 45.9 µM (top of the series), tumour line D.
The mark [15] stands for this setting: at 46.1 µM (top of the series), tumour line C.
[16] abbreviates: at 46 µM (top of the series), tumour line A.
[17] abbreviates: at 21.2 µM (top of the series), tumour line B.
[18] abbreviates: at 21.2 µM (top of the series), tumour line D.

Sequence of Nuclear receptor subfamily 1 group I member 2 (Rattus norvegicus) (Q9R1A7 whole entry, looked up): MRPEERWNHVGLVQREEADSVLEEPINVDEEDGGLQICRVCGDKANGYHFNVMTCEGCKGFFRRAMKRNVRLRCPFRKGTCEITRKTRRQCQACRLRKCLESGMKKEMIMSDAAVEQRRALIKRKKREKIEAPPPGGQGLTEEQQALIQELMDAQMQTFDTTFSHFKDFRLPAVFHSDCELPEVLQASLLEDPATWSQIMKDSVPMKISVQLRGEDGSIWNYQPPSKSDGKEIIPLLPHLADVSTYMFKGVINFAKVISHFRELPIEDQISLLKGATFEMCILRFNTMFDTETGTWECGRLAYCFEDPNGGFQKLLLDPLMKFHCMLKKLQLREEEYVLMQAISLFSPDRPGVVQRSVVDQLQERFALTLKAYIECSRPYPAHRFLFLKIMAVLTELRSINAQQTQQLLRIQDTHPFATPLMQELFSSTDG

`O=C1C(=O)c2ccccc2C(O)=C1C1CCC(c2ccc(Cl)cc2)CC1` (centres undefined): the Potency entry in assay [1], in assay [2], in assay [3], in assay [4], in [5] and in [6] was “inactive” each time. For the same compound, in [7], the Potency entry is “inactive”. For the same compound, the activity, negative = cell killing in [8] (setting [12]) was -16.4%. The Potency is 14.1 µM (active) in [8] (tumour line A), 8.91 µM (active) in assay [8] (tumour line D) and 12.6 µM (active) in assay [9].
In the case of `NC(=O)C1(N2CCCCC2)CCN(CCCC(=O)c2ccc(F)cc2)CC1`, the Potency entry in assay [1], in assay [2], in assay [3], in [4], in assay [5] and in assay [6] was “inactive” throughout. The Potency entry in assay [7] and in assay [9] was “inactive” in each case. The activity, negative = cell killing in assay [8] (setting [13]) was -7.35%; in assay [8] (setting [14]), -28%. Besides, the Potency in [8] (tumour line A) was 10 µM (active).
Regarding `NCCNc1cccc2ccccc12`, the Potency entry in [1], in [2], in [3], in [4], in assay [5] and in assay [6] was “inactive” each time. Besides, the Potency result in assay [7] was “inactive”. The activity, negative = cell killing was -17.3% in [8] (setting [13]), -24.3% in assay [8] (setting [14]) and -28% in assay [8] (setting [15]). Further, the Potency in assay [8] (tumour line A) is 20 µM (active). For the same compound, the max response in assay [10] was -3.2% and 4.24%.
On to `CC(C)Cn1cnc2c1c(=O)n(C)c(=O)n2C`, for which the Potency result in assay [1], in [2], in assay [3], in assay [4], in assay [5] and in assay [6] was “inactive” in each case. The Potency entry in assay [7] and in assay [9] was “inactive” throughout. The activity, negative = cell killing in [8] (setting [13]) was -4.91%; in [8] (setting [14]) it was -3.1%; in [8] (setting [15]) it was -1.11%.
In the case of `CCCCCCCCCCCCCCCC(=O)O`, the Potency entry in [1], in assay [2], in assay [3], in assay [4], in [5] and in assay [6] was “inactive” each time. Moreover, the Potency entry in assay [7] was “inactive”. In addition, the activity, negative = cell killing in assay [8] (setting [13]) was -2.37%; in assay [8] (setting [14]) it was 1.78%; in [8] (setting [16]), -27.9%; in assay [8] (setting [15]) it was 2.94%. Besides, the max response in assay [10] was -0.866%. For the same compound, the result in assay [11] was inactive.
In the case of `CC(C)=CCOc1ccc(/C=C/C(=O)c2ccc(OCC=C(C)C)cc2OCC(=O)O)cc1`, the Potency result in [1], in assay [2], in [3], in assay [4], in [5] and in assay [6] was “inactive” each time. For the same compound, in [7], the Potency result was “inactive”. Further, the activity, negative = cell killing in [8] (setting [13]) was 16%; in assay [8] (setting [14]), -25.2%; in assay [8] (setting [15]), -4.09%. The Potency in assay [9] was 31.6 µM (active).
`OC[C@H]1O[C@@H]2O[C@H]3[C@H](O)[C@@H](O)[C@@H](O[C@H]4[C@H](O)[C@@H](O)[C@@H](O[C@H]5[C@H](O)[C@@H](O)[C@@H](O[C@H]6[C@H](O)[C@@H](O)[C@@H](O[C@H]7[C@H](O)[C@@H](O)[C@@H](O[C@H]8[C@H](O)[C@@H](O)[C@@H](O[C@H]1[C@H](O)[C@H]2O)O[C@@H]8CO)O[C@@H]7CO)O[C@@H]6CO)O[C@@H]5CO)O[C@@H]4CO)O[C@@H]3CO`: the Potency result in [1], in assay [2], in assay [3], in assay [4], in assay [5] and in assay [6] was “inactive” throughout. The Potency entry in assay [7] was “inactive”. In addition, the activity, negative = cell killing in assay [8] (setting [13]) is -11.6%; in assay [8] (setting [14]) it was 5.3%; in assay [8] (setting [16]) it was -16.2%; in assay [8] (setting [15]), -14.8%. Besides, the max response in assay [10] was -1.43%. Further, the call in assay [11] was inactive.
Turning to `CN(C)CCN1C(=O)c2ccccc2N(C)c2ccccc21`, the Potency entry in assay [1], in [2], in assay [3], in [4], in assay [5] and in assay [6] was “inactive” each time. Also, the Potency result in assay [7] and in assay [9] was “inactive” throughout. The activity, negative = cell killing is -10.1% in assay [8] (setting [13]), -18.4% in assay [8] (setting [14]) and 4.2% in assay [8] (setting [15]).
In the case of `C/C=C/C=N/NC(=O)c1ccncc1`, the Potency result in assay [1], in assay [2], in assay [3], in assay [4], in assay [5] and in [6] was “inactive” each time. Also, the Potency entry in [7] and in assay [9] was “inactive” in each case. In addition, the activity, negative = cell killing in [8] (setting [13]) was -13.6%; in [8] (setting [14]), -18.3%; in [8] (setting [15]), -22.3%.
`C[N+]1(C)CCC(=C(c2ccccc2)c2ccccc2)CC1`: the Potency entry in assay [1], in [2], in assay [3], in assay [4], in assay [5] and in [6] was “inactive” throughout. For the same compound, the Potency result in assay [7] and in assay [9] was “inactive” throughout. Besides, the activity, negative = cell killing in assay [8] (setting [12]) was 3.13%; in assay [8] (setting [17]), -8.97%; in assay [8] (setting [18]), 4.56%.
With `OC[C@H]1O[C@@H](Oc2ccc(O)cc2)[C@H](O)[C@@H](O)[C@@H]1O`, the Potency result in [1], in assay [2], in assay [3], in [4], in assay [5] and in [6] was “inactive” each time. Further, the Potency result in [7] and in [9] was “inactive” each time. Moreover, the activity, negative = cell killing was 0.949% in assay [8] (setting [13]), 7.3% in [8] (setting [14]) and -9.99% in assay [8] (setting [15]).
Turning to `COc1ccc(S(=O)(=O)N2c3ccc(Cl)cc3[C@@](O)(c3ccccc3Cl)[C@H]2C(=O)N2CCC[C@@H]2C(N)=O)cc1OC`, the Potency result in [1], in assay [2], in assay [3], in [4], in assay [5] and in assay [6] was “inactive” throughout. Besides, the Potency result in [7] and in [9] was “inactive” throughout. In addition, the activity, negative = cell killing in [8] (setting [13]) is -16.9%; in assay [8] (setting [14]) it was -6.65%; in [8] (setting [15]) it was -27%.
With `O=C1OC2(c3ccccc31)c1cc(Br)c(O)c(Br)c1Oc1c2cc(Br)c(O)c1Br`, the Potency result in assay [1], in [2], in assay [3], in assay [4], in assay [5] and in [6] was “inactive” in each case. The Potency result in assay [7] and in assay [9] was “inactive” each time. Besides, the figures for the activity, negative = cell killing in [8] (setting [13]), in [8] (setting [14]) and in [8] (setting [15]) were -12.6%, -6.67% and -34.7%, respectively.
For `COc1ccc(C(=O)c2ccccc2O)c(O)c1`, the Potency entry in assay [1], in [2], in assay [3], in assay [4], in assay [5] and in [6] was “inactive” in each case. In addition, the Potency entry in [7] and in assay [9] was “inactive” each time. The activity, negative = cell killing is -19.6% in assay [8] (setting [12]), 4.62% in [8] (setting [17]) and -15.3% in [8] (setting [18]).
Turning to `CN(C)CCOC(=O)C(c1ccccc1)C1(O)CCCC1` (centres undefined), the Potency entry in assay [1], in [2], in assay [3], in [4], in [5] and in assay [6] was “inactive” throughout. Moreover, the Potency entry in assay [7] and in assay [9] was “inactive” throughout. For the same compound, the activity, negative = cell killing was -2.94% in [8] (setting [13]), -18.8% in assay [8] (setting [14]) and -22.9% in assay [8] (setting [15]).
In the case of `CCCN(CCC)S(=O)(=O)c1ccc(C(=O)O)cc1`, the Potency result in assay [1], in [2], in assay [3], in assay [4], in assay [5] and in assay [6] was “inactive” each time. For the same compound, the Potency result in assay [7] was “inactive”. For the same compound, the activity, negative = cell killing was -5.41% in assay [8] (setting [13]), 6.49% in [8] (setting [14]), -4.85% in [8] (setting [16]) and -7.91% in assay [8] (setting [15]). Moreover, in assay [10], the max response was 7.36% and 2.17%. For the same compound, the compound was called inactive in assay [11].
Consider `NC(=S)N/N=C/c1cccnc1`, for which the Potency result in assay [1], in assay [2], in assay [3], in assay [4], in assay [5] and in assay [6] was “inactive” each time. Also, the Potency result in assay [7] and in [9] was “inactive” each time. The activity, negative = cell killing in [8] (setting [13]) was -6.47%; in assay [8] (setting [14]), 0.861%; in [8] (setting [15]), -3.6%.
